# Screens deposited in PubChem by National Center for Advancing Translational Sciences (NCATS).
# Most compounds without a hit are left out; they make up all but 7.9% or so of the library.
# KB-3-1 tox: qHTS assay for MDR1-selective chemotherapeutics: Primary screen using the parental adenocarcinoma cell KB-3-1; Potency, µM (titrated, usually from 46.1 µM), most hits filed as cytotoxic; 400,000 tested, 1.4% active; KB-3-1 viability, CellTiter-Glo ATP luminescence, 72 h; AID 1347075, 2019; also: % is scaled to controls: 0 for no effect and ±100 for the full control effect; nearly all actives have a fitted effect of over 60% in size
#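 Cells are dispensed, compounds pinned in, plates held at 37 °C for 72 h, then CellTiter-Glo is added and luminescence read after 10 minutes. Cell line: parental KB-3-1 in phenol-red-free DMEM, 10% FBS.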
# KB-V1 cytotox: qHTS assay for MDR1-selective chemotherapeutics: Primary screen using the drug-selected MDR subline cells KB-V1 | KB-V1 MDR cells viability, CellTiter-Glo, 72 h | Potency, µM (series often up to 46.1 µM), actives largely listed as cytotoxic | 400,000 tested, 3.4% active | AID 1347076, 2019; also: % is scaled to controls: 0 for no effect and ±100 for the full control effect; nearly all actives have a fitted effect of over 60% in size
#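 KB-V1 cells (P-gp-expressing MDR subline of KB-3-1) in phenol-red-free DMEM with 10% FBS were exposed to library compounds over a concentration series for 72 h at 37 degrees C. Viability read by CellTiter-Glo luminescence; concentration-effect curves fitted after normalization.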
# SW480 rerep: A quantitative high throughput screen for small molecules that induce DNA re-replication in SW480 colon adenocarcinoma cells. 340,000 tested, 1.8% active. AID 624297, 2012. SW480 DNA re-replication, Hoechst DNA content imaging, 48 h. Potency, µM (doses to about 46.1 µM), inactives show at the highest dose re-replication activation, most hits filed as activators; also: % of control where 0% means no effect; nearly all actives have a fitted effect of over 55% in size
#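 Image-based DNA-content assay: after two days of treatment, nuclei were labelled with the DNA dye Hoechst and imaged, and hits were compounds raising the count of nuclei showing high fluorescence intensity.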
# MCF10A rerep: A quantitative high throughput screen for small molecules that induce DNA re-replication in MCF 10a normal breast cells. MCF 10A DNA re-replication, Hoechst nuclear intensity, 48 h. Potency, µM (highest dose often 46.1 µM), for inactives: top-dose activity, positive = re-replication, hits mostly activators. 350,000 tested, 2.9% active. AID 624296, 2012; also: % of control where 0% means no effect; nearly all actives have a fitted effect of over 50% in size
# HT1080NT lethal: qHTS for induction of synthetic lethality in tumor cells producing 2HG: qHTS for the HT-1080-NT fibrosarcoma cell line; HT-1080-NT fibrosarcoma viability, CellTiter-Glo ATP luminescence, 48 h; Potency, µM (titrated, usually from 46.1 µM), without a hit: top-dose activity, negative = less viability, usual class: cytotoxic; 360,000 tested, 1.6% active; AID 686970, 2013;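 also: NT is the 2HG producing partner of a matched IDH1 knockdown line; 0% = DMSO-treated cells and -100% = media-only wells without cells; nearly all actives have a fitted effect of over 55% in size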
#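 Read-out is CellTiter-Glo luminescence after 10 minutes at room temperature, following 48 hours' compound treatment of HT-1080-NT cells (750 cells/well, RPMI, 5% FBS, 37 degrees C).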
# HT1080 IDH1KD tx: qHTS for induction of synthetic lethality in tumor cells producing 2HG: qHTS for the HT-1080-IDH1KD cell line; HT-1080 IDH1 knockdown viability, ATP luminescence, 48 h; 360,000 tested, 2% active; Potency, µM (doses to about 46.1 µM), without a hit: at the highest dose activity, negative = toxicity, hits mostly cytotoxic;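 also: 0% = DMSO wells and -100% = cell-free medium wells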
#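 Knockdown cells (IDH1KD HT-1080) received compounds 2 h after plating at 750 cells/well and were kept 48 h at 37 °C in 5% FBS RPMI. A CellTiter-Glo luminescence read gave % activity for curve fitting.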
# * = called active by the depositor; i = inactive; u = inconclusive; x = no result shown; ! = repeats disagree; [ ] = dose if it differs, or a comment. Calls follow the shape of the dose curve; as a rule, active = well fitted curve in the direction sought with a large enough effect; inconclusive = small, poorly fitted or top-dose-only effect, or another doubt; inactive = no such curve, though single readings can be large; an effect the other way counts as inactive or inconclusive. Potency is read from the fitted curve at half-maximal effect.
SMILES,KB-3-1 tox,KB-V1 cytotox,SW480 rerep,MCF10A rerep,HT1080NT lethal,HT1080 IDH1KD tx
Cc1cccc(NC(=O)c2cc(NC(=O)C3CC=CCC3C(=O)O)ccc2N2CCOCC2)c1 (stereo not given),i,i,0%,-3%,6%,12%
COC(=O)C1=C(C)NC(C)=C(C(=O)OCC(C)C)C1c1ccccc1[N+](=O)[O-] (stereo not given),i,3.7µM*,u,27µM*,16µM*,26µM*
COc1ccc(C(=O)c2oc3nc(C)cc(C)c3c2N)cc1,i,u,16%,15%,11%,11%
c1ccc(-n2cnnc2SCc2nc3ccccc3s2)cc1,i,21µM*,15%,u,4%,1%
CN(C)c1ccc(C(CNS(=O)(=O)c2ccc([N+](=O)[O-])cc2)N2CCCC2)cc1 (stereo not given),i,i,-1%,10%,-5%,-1%
c1ccc(Nc2nc(N3CCCCC3)nc(N3CCCCC3)n2)cc1,i,i,-3%,-11%,u,u
Cc1nc2cccnc2n1C1CCN(C(=O)Nc2ccc(Cl)cc2)CC1,i,i,x,x,x,x
CC(=O)c1cccc(NC(=O)C2CCN(C(=O)c3cccs3)CC2)c1,i,i,-4%,-4%,3%,9%
O=C(N/N=C/c1cc(Br)c(Br)o1)c1ccc2c(c1)OCCO2,i,u,0%,13µM*,-24%,u
CCOC(=O)c1cc(-c2ccc(C)cc2)n(CCC(=O)N2CCN(c3ccccn3)CC2)c1C,u,1.2µM*,4%,u,4%,4%
CCN(CC)c1ccc2c(C)c(-c3ccc(N)cc3)c(=O)oc2c1,u,i,8.2µM*,3.7µM*,-28%,-25%
CCc1nnc(NC(=O)C2Cc3ccccc3CN2S(=O)(=O)c2c(C)c(C)cc(C)c2C)s1 (stereo not given),i,10µM*,14%,u,4%,u
CC1=NN(c2ccc(Cl)cc2)C(=O)C1C(c1cccc(O)c1)c1c(C)[nH]n(-c2ccc(Cl)cc2)c1=O (stereo not given),i,i,3%,u,16µM*,u
O=C(Nc1ccc(CN2CCOCC2)cc1)c1ccc(Br)cc1,i,i,-16%,u,-1%,-2%
CN(C)/C=C/C(=O)c1ccccc1OCc1cnc(Cl)s1,i,i,u,18µM*,-3%,8%
Cc1nc2c(OCc3ccc(C(F)(F)F)cc3)cccn2c1N(C)CC1CC1,i,i,x,x,6.5µM*,u
COc1cccc(C(NC(C)=O)c2nc(-c3cccc(C(=O)O)c3)cs2)c1 (stereo not given),i,i,x,x,20%,12%
CN(CC1COc2ccccc2O1)C(=O)c1cccc(S(=O)(=O)N2CCCC2)c1 (stereo not given),i,8.2µM*,1%,0%,-2%,u
Cc1cccc(-c2nc(Nc3cccc(O)c3)c3ccccc3n2)c1,i,i,8%,21µM*,-8%,0%
O=C1CN(C(=O)c2ccccc2)c2ccccc2N1,i,i,-8%,-1%,6%,5%
COC(=O)[C@@]12C[C@@H](CC(=O)NCC34CC5CC(CC(C5)C3)C4)C(=O)N(CCc3ccc(OC)c(OC)c3)C1=CCC(C)(C)C2,u,23µM*,x,x,u,u
COc1ccc2cc(C(c3nnnn3CCc3ccccc3)N3CCCC(C)C3)c(=O)[nH]c2c1 (stereo not given),i,18µM*,9%,-37%,1%,-2%
Nc1nc(Br)c2ccccc2c1-c1ccccc1,i,i,u,22µM*,-15%,-26%
c1cnc(N2CCN(Cc3c[nH]c4ccccc34)CC2)nc1,u,u,17%,13%,-19%,u
COC(=O)CNC(c1ccccc1)c1cc(Br)ccc1NC(=O)c1ccc(Cl)cc1 (stereo not given),i,i,x,x,x,x
SMILES,KB-3-1 tox,KB-V1 cytotox,SW480 rerep,MCF10A rerep,HT1080NT lethal,HT1080 IDH1KD tx
COCCCNC(=S)N1CCN(c2ccc([N+](=O)[O-])cc2)CC1,u,16µM*,-4%,3%,10%,0%
O=C(Cn1cc(C(F)(F)F)ccc1=O)NCCc1ccc(Cl)cc1Cl,i,i,2%,-6%,20%,u
CC(Sc1nc(-c2ccccc2)cc(C(F)(F)F)n1)C(=O)N1CCCCC1 (stereo not given),i,u,u,21µM*,-3%,2%
CCOC(=O)c1c(S(=O)(=O)N2CCC(C(=O)Nc3ccc(F)cc3F)CC2)c(C)n(C)c1C,i,i,x,x,x,x
CC(=O)c1cccc(NC(=O)C(Cc2ccccc2)NS(=O)(=O)c2ccc(Br)s2)c1 (stereo not given),i,i,x,x,x,x
Cc1cccc(NC(=O)c2cc3n(n2)C(C(F)(F)F)CC(c2ccc4c(c2)OCO4)N3)c1 (stereo not given),i,12µM*,9%,3%,u,u
COc1cccc(/C=N/NC(=O)Cn2nc(C)c([N+](=O)[O-])c2C)c1O,u,u,u,11%,u,18µM*
Cc1ccc(C)c(N2CCN(C(=O)CN3CCSc4ccc(S(=O)(=O)N(C)C)cc43)CC2)c1,i,u,x,x,x,x
COc1ccc2[nH]c3c(N4CCN(Cc5ccc6c(c5)OCO6)CC4)ncnc3c2c1,u,u,u,u,21µM*,u
COCCNc1nc(NCc2ccccc2F)c2sccc2n1,i,u,x,x,-19%,-28%
Cc1ccc(C2NC(c3ccc4c(c3)OCO4)=CC(c3cc(Br)ccc3O)N2)cc1 (stereo not given),i,i,x,x,x,x
COc1ccc(OC)c(CCNC(=O)c2ccc3c(c2)c(C)c(C)n3Cc2ccccc2)c1,u,i,x,x,x,x
COc1ccc(NC(=O)c2cc3nc(-c4ccc(C)c(C)c4)cc(C(F)(F)F)n3n2)cc1,i,i,x,x,x,x
COC(=O)c1c(NC(=O)C(C)(C)C)sc2c1C(C(=O)OC)CC2 (stereo not given),u,21µM*,-3%[9.22 µM],20%,4%,-2%
